The panel holds about 79,000 compounds, 15% with a hit somewhere; the sample as a whole holds those more often. Unmarked numbers belong to inactive results. Active and inactive are the calls of the source. No stated cut-off is given here; in the data, active means growth inhibition above about 70%; inactive means the rest.

Assay [1] in a line: NCI Yeast Anticancer Drug Screen. Data for the rad50 strain (AID 155).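 Further: 0% = growth of vehicle-only cultures of the same strain.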 The note with it: S. cerevisiae rad50 strain growth inhibition, stronger effect = higher value. The procedure, abridged: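 Growth of the mutant yeast was measured after compound exposure and referenced to vehicle-treated cultures.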
The nature of assay [2]: NCI Yeast Anticancer Drug Screen. Data for the mec2-1 strain (AID 157). The note with it: S. cerevisiae mec2-1 strain, stronger effect = higher value. The procedure, abridged: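 Mutant yeast (mec2-1) grown with compound; growth inhibition relative to vehicle control reported.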
Assay [3] is described as follows: NCI Yeast Anticancer Drug Screen. Data for the sgs1 mgt1 strain (AID 161).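 Further: 0% = growth of cultures given vehicle only.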 The settings on record: S. cerevisiae sgs1 mgt1 strain, stronger effect = higher value. The procedure, abridged: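 Percent growth inhibition was derived by comparing compound-exposed mutant yeast with vehicle-exposed cultures. The strain carries alterations in DNA damage repair.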
Assay [4] can be described thus: NCI Yeast Anticancer Drug Screen. Data for the cln2 rad14 strain (AID 165).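 Further: 0% = growth equal to vehicle treated cultures.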 The note with it: S. cerevisiae cln2 rad14 strain, stronger effect = higher value. The procedure, abridged:
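Readout is yeast growth inhibition versus vehicle-treated controls, using a strain with cln2 and rad14 alterations exposed to compound.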

Assay [5] in a line: NCI Yeast Anticancer Drug Screen. Data for the bub3 strain (AID 167). The settings on record: S. cerevisiae bub3 mutant strain, stronger effect = higher value. Summed up:
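Whole-cell yeast assay. The mutant strain was incubated with compounds, and growth inhibition was determined by comparison with vehicle-treated cells.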

Assay [6] can be described thus: NCI Yeast Anticancer Drug Screen. Data for the mlh1 rad18 strain (AID 175). The note with it: S. cerevisiae mlh1 rad18 strain growth inhibition, stronger effect = higher value. Summed up: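 Genetically defined yeast (DNA repair-deficient) exposed to compounds; growth inhibition determined relative to vehicle.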
Setting [7] is: at 5.0 µM (retest, dose inferred, filed as 0.5).
Setting [8] is: at 50.0 µM (retest, dose inferred, filed as 5.0).

As for `CC(=O)NC(CCC(=O)O)C(=O)O.[NH-]C1CCCCC1[NH-].[Pt+2]` (stereo not given), the growth inhibition in assay [1] (setting [7]) is 96% (active); in assay [1] (setting [8]), 99% (active); in assay [1] (at 50.0 µM), 99.5% (active); in assay [2] (setting [7]) it was 99% (active); in assay [2] (setting [8]), 99% (active); in assay [2] (at 50.0 µM), 99.3% (active). Also, the growth inhibition in assay [3] (setting [7]) was 98% (active); in assay [3] (setting [8]), 99% (active); in assay [3] (at 50.0 µM), 100% (active); in assay [4] (setting [7]), 88% (active); in assay [4] (setting [8]) it was 98% (active); in assay [4] (at 50.0 µM), 99.4% (active). Moreover, the growth inhibition in assay [5] (setting [7]) is 99% (active); in assay [5] (setting [8]), 98% (active); in assay [5] (at 50.0 µM), 99% (active); in assay [6] (setting [7]) it was 96% (active); in assay [6] (setting [8]) it was 99% (active); in assay [6] (at 50.0 µM), 99.2% (active).

`CCCCCCCCN(CCCCCCCC)CC(O)c1cc(-c2ccc(Cl)cc2)nc2c(Cl)cccc12` (stereo not given): the growth inhibition in assay [1] (setting [7]) is 1%; in assay [1] (setting [8]) it was 5%; in assay [1] (at 50.0 µM), 19.1%; in assay [2] (setting [7]), -1%; in assay [2] (setting [8]) it was 1%; in assay [2] (at 50.0 µM), 25.2%. In addition, the growth inhibition in assay [3] (setting [7]) was -3%; in assay [3] (setting [8]) it was 20%; in assay [3] (at 50.0 µM), 35.6%; in assay [4] (setting [7]), -4%; in assay [4] (setting [8]), -13%; in assay [4] (at 50.0 µM), 45.4%. Further, the growth inhibition in assay [5] (setting [7]) was 2%; in assay [5] (setting [8]) it was 12%; in assay [5] (at 50.0 µM), 6.6%; in assay [6] (setting [7]) it was 3%; in assay [6] (setting [8]), 4%; in assay [6] (at 50.0 µM) it was 33.5%.

Regarding `Cc1cc(I)ccc1NC(=S)Nc1ccccc1F`, the growth inhibition is -3% in assay [1] (setting [7]); 62% in assay [1] (setting [8]); 90.7% (active) in assay [1] (at 50.0 µM); -4% in assay [2] (setting [7]); 79% (active) in assay [2] (setting [8]); 90.5% (active) in assay [2] (at 50.0 µM). Also, the growth inhibition in assay [3] (setting [7]) was -3%; in assay [3] (setting [8]) it was 41%; in assay [3] (at 50.0 µM) it was 86.5% (active); in assay [4] (setting [7]), -19%; in assay [4] (setting [8]), 45%; in assay [4] (at 50.0 µM), 70% (active). The growth inhibition in assay [5] (setting [7]) is 5%; in assay [5] (setting [8]), 86% (active); in assay [5] (at 50.0 µM), 95.1% (active); in assay [6] (setting [7]), -4%; in assay [6] (setting [8]), 68%; in assay [6] (at 50.0 µM), 90.7% (active).

With `Cc1cc(C)c([O-])c(-[n+]2c(-c3ccccc3)cc(-c3ccccc3)cc2-c2ccccc2)c1`, the growth inhibition was 14% in assay [1] (setting [7]); 14% in assay [1] (setting [8]); 90.8% (active) in assay [1] (at 50.0 µM); 1% in assay [2] (setting [7]); 1% in assay [2] (setting [8]); 92.5% (active) in assay [2] (at 50.0 µM). Further, the growth inhibition was 22% in assay [3] (setting [7]); 22% in assay [3] (setting [8]); 91% (active) in assay [3] (at 50.0 µM); -8% in assay [4] (setting [7]); -8% in assay [4] (setting [8]); 89.8% (active) in assay [4] (at 50.0 µM). Also, the growth inhibition in assay [5] (setting [7]) was -2%; in assay [5] (setting [8]), -2%; in assay [5] (at 50.0 µM) it was 92.2% (active); in assay [6] (setting [7]), 3%; in assay [6] (setting [8]), 3%; in assay [6] (at 50.0 µM), 89.7% (active).

As to `Cc1ccc(/C=N/Nc2ccc([N+](=O)[O-])cc2[N+](=O)[O-])cc1`, the growth inhibition in assay [1] (setting [7]) was -2%; in assay [1] (setting [8]), -4%; in assay [1] (at 50.0 µM), 19.4%; in assay [2] (setting [7]), -1%; in assay [2] (setting [8]), -2%; in assay [2] (at 50.0 µM), -8.75%. For the same molecule, the growth inhibition in assay [3] (setting [7]) was -3%; in assay [3] (setting [8]) it was -3%; in assay [3] (at 50.0 µM), 10.6%; in assay [4] (setting [7]), -4%; in assay [4] (setting [8]), -9%; in assay [4] (at 50.0 µM), 20.1%. For the same molecule, the growth inhibition in assay [5] (setting [7]) is -3%; in assay [5] (setting [8]), -4%; in assay [5] (at 50.0 µM) it was -9.15%; in assay [6] (setting [7]) it was -4%; in assay [6] (setting [8]) it was -4%; in assay [6] (at 50.0 µM), -3.9%.

Turning to `Nc1ccc(/C=C2/c3ccccc3-c3nc4ccccc4cc32)cc1`, the growth inhibition in assay [1] (setting [7]) is 3%; in assay [1] (setting [8]), 87% (active); in assay [1] (at 50.0 µM), 78.9% (active); in assay [2] (setting [7]), 0%; in assay [2] (setting [8]), 63%; in assay [2] (at 50.0 µM) it was 15.6%. Besides, the growth inhibition is -4% in assay [3] (setting [7]); 77% (active) in assay [3] (setting [8]); 59.9% in assay [3] (at 50.0 µM); -4% in assay [4] (setting [7]); 33% in assay [4] (setting [8]); 5% in assay [4] (at 50.0 µM). In addition, the growth inhibition in assay [5] (setting [7]) was -1%; in assay [5] (setting [8]), 57%; in assay [5] (at 50.0 µM) it was 6.8%; in assay [6] (setting [7]) it was 1%; in assay [6] (setting [8]) it was 85% (active); in assay [6] (at 50.0 µM), 52.1%.

Take `CN(C)c1ccc(/C=C/c2nc3ccccc3[nH]2)cc1`: the growth inhibition in assay [1] (setting [7]) was -2%; in assay [1] (setting [8]) it was 89% (active); in assay [1] (at 50.0 µM), 54%; in assay [2] (setting [7]), -9%; in assay [2] (setting [8]), 77% (active); in assay [2] (at 50.0 µM), 56.8%. Further, the growth inhibition in assay [3] (setting [7]) is -3%; in assay [3] (setting [8]) it was 89% (active); in assay [3] (at 50.0 µM), 37.1%; in assay [4] (setting [7]), -7%; in assay [4] (setting [8]) it was 67%; in assay [4] (at 50.0 µM), 16.7%. For the same molecule, the growth inhibition in assay [5] (setting [7]) is -10%; in assay [5] (setting [8]), 54%; in assay [5] (at 50.0 µM), 14.6%; in assay [6] (setting [7]), -13%; in assay [6] (setting [8]), 97% (active); in assay [6] (at 50.0 µM), 80% (active).

With `CCCCCCC[n+]1ccc(C(=O)c2ccccc2)cc1`, the growth inhibition is 99% (active) in assay [1] (setting [7]); 99% (active) in assay [1] (setting [8]); 99.4% (active) in assay [1] (at 50.0 µM); 100% (active) in assay [2] (setting [7]); 99% (active) in assay [2] (setting [8]); 94.3% (active) in assay [2] (at 50.0 µM). The growth inhibition was 100% (active) in assay [3] (setting [7]); 100% (active) in assay [3] (setting [8]); 99.5% (active) in assay [3] (at 50.0 µM); 99% (active) in assay [4] (setting [7]); 100% (active) in assay [4] (setting [8]); 80.2% (active) in assay [4] (at 50.0 µM). Further, the growth inhibition in assay [5] (setting [7]) is 99% (active); in assay [5] (setting [8]) it was 99% (active); in assay [5] (at 50.0 µM), 99.3% (active); in assay [6] (setting [7]), 99% (active); in assay [6] (setting [8]) it was 99% (active); in assay [6] (at 50.0 µM) it was 99.5% (active).

Consider `C/C=C\C=N\NC(N)=S`, for which the growth inhibition was 4% in assay [1] (setting [7]); 5% in assay [1] (setting [8]); 8.9% in assay [1] (at 50.0 µM); -3% in assay [2] (setting [7]); 5% in assay [2] (setting [8]); 83.7% (active) in assay [2] (at 50.0 µM). For the same molecule, the growth inhibition in assay [3] (setting [7]) was 3%; in assay [3] (setting [8]), 6%; in assay [3] (at 50.0 µM), -17.4%; in assay [4] (setting [7]), 3%; in assay [4] (setting [8]), -3%; in assay [4] (at 50.0 µM), -24.6%. For the same molecule, the growth inhibition in assay [5] (setting [7]) was 2%; in assay [5] (setting [8]), 7%; in assay [5] (at 50.0 µM), -2.1%; in assay [6] (setting [7]), 2%; in assay [6] (setting [8]), 1%; in assay [6] (at 50.0 µM), 28.6%.

In the case of `Clc1ccccc1CN1COc2c(cc(Cl)c3cccnc23)C1`, the growth inhibition was 21% in assay [1] (setting [7]); 99% (active) in assay [1] (setting [8]); 98.6% (active) in assay [1] (at 50.0 µM); 6% in assay [2] (setting [7]); 99% (active) in assay [2] (setting [8]); 99.5% (active) in assay [2] (at 50.0 µM). Also, the growth inhibition in assay [3] (setting [7]) is 87% (active); in assay [3] (setting [8]), 100% (active); in assay [3] (at 50.0 µM), 99.4% (active); in assay [4] (setting [7]), 6%; in assay [4] (setting [8]), 99% (active); in assay [4] (at 50.0 µM), 98.8% (active). In addition, the growth inhibition is 61% in assay [5] (setting [7]); 99% (active) in assay [5] (setting [8]); 99.3% (active) in assay [5] (at 50.0 µM); 97% (active) in assay [6] (setting [7]); 99% (active) in assay [6] (setting [8]); 99% (active) in assay [6] (at 50.0 µM).

The values above are taken from PubChem BioAssay (NCI).
